# Laboratory results reported in PubChem BioAssay (NCATS).
# Results filed as inconclusive are left out. A call without a number means that no potency is given here. Active and inactive are the calls of the source. Unless noted, calls come from the whole dose curve.
# System: not listed separately
# Test: qHTS for Inhibitors of the Functional Ribonucleoprotein Complex (vRNP) of Lymphocytic Choriomeningitis Arenaviruses (LCMV): Viability assay - alamar blue signal for LCMV Primary Screen (AID 1347085; calls by dose curve; tested in HEK293 reporter line; note: nearly all actives have a fitted effect of over 80% in size)
# Conditions: alamar blue viability counter-screen, LCMV vRNP screen cells; series mostly up to 57.5 µM
row,Compound,Potency
1,CCCCCCCCCCCC(=O)[O][Sn]([CH2]CCC)([CH2]CCC)[O]C(=O)CCCCCCCCCCC,inactive
2,CC[C@H](C)C(=O)O[C@H]1C[C@H](O)C=C2C=C[C@H](C)[C@H](CC[C@@H](O)C[C@@H](O)CC(=O)O)[C@H]21,inactive
3,C/C(=N\O)c1ccc(OCC(=O)N2CCCCC2)cc1,inactive
4,CCCC(O)C(CC)CO (centres undefined),inactive
5,CC(C)(CO)[C@@H](O)C(=O)NCCCO,inactive
6,Cc1cccc(C(=O)O)c1O,inactive
7,C=C[C@H]1CN2CC[C@H]1C[C@H]2[C@H](O)c1ccnc2ccc(OC)cc12,inactive
8,CC(C)=CCC/C(C)=C/CC/C(C)=C/CCC(=O)OC/C=C(\C)CCC=C(C)C,inactive
9,C/C(=C(\CCO)SS/C(CCO)=C(\C)N(C=O)Cc1cnc(C)nc1N)N(C=O)Cc1cnc(C)nc1N,inactive
10,Cc1c(Nc2ncccc2C(=O)O)cccc1C(F)(F)F,inactive
11,COC(=O)c1ccc(NC(C)=O)cc1OC,inactive
12,O=C(O)CN1C(=O)c2cccc3cccc(c23)C1=O,inactive
13,O=c1[nH]cnc2nc[nH]c12,inactive
14,CC(=O)Nc1ncc([N+](=O)[O-])s1,inactive
15,Cc1cc2nc3c(=O)[nH]c(=O)nc-3n(C[C@H](O)[C@H](O)[C@H](O)CO)c2cc1C,inactive
16,NS(=O)(=O)c1ccc(C(=O)O)cc1,inactive

# Molecular target: Nucleoprotein (Lymphocytic choriomeningitis virus (strain Armstrong)) (UniProt P09992)
# Test: qHTS for Inhibitors of the Functional Ribonucleoprotein Complex (vRNP) of Lymphocytic Choriomeningitis Arenaviruses (LCMV): LCMV Primary Screen - GLuc reporter signal (AID 1347086); note: nearly all actives have a fitted effect of over 70% in size
# Conditions: LCMV minigenome vRNP cell assay, Gaussia luciferase reporter; series mostly up to 57.5 µM
# Sequence of Nucleoprotein (Lymphocytic choriomeningitis virus (strain Armstrong)) (P09992 whole entry, looked up): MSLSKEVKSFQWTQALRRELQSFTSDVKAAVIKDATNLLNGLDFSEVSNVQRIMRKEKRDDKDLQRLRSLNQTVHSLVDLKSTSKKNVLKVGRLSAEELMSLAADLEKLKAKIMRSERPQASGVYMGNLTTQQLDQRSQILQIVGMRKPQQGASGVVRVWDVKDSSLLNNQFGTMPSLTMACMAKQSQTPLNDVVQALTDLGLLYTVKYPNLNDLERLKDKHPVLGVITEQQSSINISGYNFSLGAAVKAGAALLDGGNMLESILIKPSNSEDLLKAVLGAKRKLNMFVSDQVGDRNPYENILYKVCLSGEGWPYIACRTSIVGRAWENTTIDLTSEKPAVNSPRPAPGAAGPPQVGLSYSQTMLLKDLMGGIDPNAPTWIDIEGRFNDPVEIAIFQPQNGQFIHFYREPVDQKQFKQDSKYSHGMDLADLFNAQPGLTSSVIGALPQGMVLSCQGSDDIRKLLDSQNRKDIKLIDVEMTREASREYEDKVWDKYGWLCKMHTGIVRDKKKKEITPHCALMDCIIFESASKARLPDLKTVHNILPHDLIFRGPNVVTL
row,Compound,Potency
1,CN=C(NC#N)NCCSCc1nc[nH]c1C,inactive
2,CCOC(=O)[C@H](CCc1ccccc1)N[C@@H](C)C(=O)N1CCC[C@H]1C(=O)O,inactive
3,O=C1O[C@H](CO)[C@@H](O)[C@H](O)[C@H]1O,inactive
4,Nc1ncnc2c1ncn2[C@@H]1O[C@H](CO)[C@@H](O)[C@H]1O,inactive
5,CNCC(O)c1ccc(O)c(O)c1 (centres undefined),inactive
6,COc1ccc(CCN(C)CCCN2CCc3cc(OC)c(OC)cc3CC2=O)cc1OC,inactive
7,CC12CCC(CC1)C(C)(C)O2,inactive
8,Nc1ccn([C@@H]2O[C@H](CO)[C@@H](O)C2O)c(=O)n1 (some centres undefined),inactive
9,NS(=O)(=O)c1cc(-c2nn[nH]n2)c(NCc2cccs2)cc1Cl,inactive
10,COc1cnc(NS(=O)(=O)c2ccc(N)cc2)nc1,inactive
11,Nc1ccc(C(=O)Oc2ccccc2)c(O)c1,inactive
12,Cc1cc(=O)[nH]c(=S)[nH]1,inactive
13,S=P(N1CC1)(N1CC1)N1CC1,inactive
14,NC(=O)c1cccnc1,inactive
15,CCc1oc2ccccc2c1C(=O)c1cc(I)c(O)c(I)c1,inactive
16,C[C@H]1O[C@@H](n2cc(F)c(=O)[nH]c2=O)[C@H](O)[C@@H]1O,inactive
17,CN(C)CCOC(=O)C(c1ccccc1)C1(O)CCCC1 (centres undefined),inactive
18,COc1cc(O)cc(O)c1,inactive
19,CCCOc1ccc2c(c1)CC[C@@H]1[C@@H]2CC[C@]2(C)C(OC)CC[C@@H]12 (some centres undefined),inactive

row,Compound,Potency
1,O=C1C(O)=C(O)C(=O)C(O)=C1O,inactive
2,CC(=O)Nc1ccc(CC(=O)O)cc1,inactive
3,CCn1cc(C(=O)O)c(=O)c2cc(F)c(N3CCNC(C)C3)c(F)c21 (centres undefined),inactive
4,CCCCCCCCCCCC(=O)[O][Sn]([CH2]CCC)([CH2]CCC)[O]C(=O)CCCCCCCCCCC,inactive
5,CC[C@H](C)C(=O)O[C@H]1C[C@H](O)C=C2C=C[C@H](C)[C@H](CC[C@@H](O)C[C@@H](O)CC(=O)O)[C@H]21,inactive
6,C/C(=N\O)c1ccc(OCC(=O)N2CCCCC2)cc1,inactive
7,CCCC(O)C(CC)CO (centres undefined),inactive
8,CC(C)(CO)[C@@H](O)C(=O)NCCCO,inactive
9,Cc1cccc(C(=O)O)c1O,inactive
10,C=C[C@H]1CN2CC[C@H]1C[C@H]2[C@H](O)c1ccnc2ccc(OC)cc12,inactive
11,CC(C)=CCC/C(C)=C/CC/C(C)=C/CCC(=O)OC/C=C(\C)CCC=C(C)C,inactive
12,C/C(=C(\CCO)SS/C(CCO)=C(\C)N(C=O)Cc1cnc(C)nc1N)N(C=O)Cc1cnc(C)nc1N,inactive
13,Cc1c(Nc2ncccc2C(=O)O)cccc1C(F)(F)F,inactive
14,COC(=O)c1ccc(NC(C)=O)cc1OC,inactive
15,O=C(O)CN1C(=O)c2cccc3cccc(c23)C1=O,inactive
16,O=c1[nH]cnc2nc[nH]c12,inactive
17,CC(=O)Nc1ncc([N+](=O)[O-])s1,inactive
18,Cc1cc2nc3c(=O)[nH]c(=O)nc-3n(C[C@H](O)[C@H](O)[C@H](O)CO)c2cc1C,inactive
19,NS(=O)(=O)c1ccc(C(=O)O)cc1,inactive
